# Results published in PubChem BioAssay.
# Calls of active or inactive are those of the source.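 The calls were made as follows, unless noted: active = compounds giving at least 50% inhibition in the cell-based MKP-3 phosphatase rescue imaging test; inactive = the rest.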
# Tests used:
# [1] = inhibitors of TNFa-induced NFkB p65 translocation, primary screen, imaging, HUVEC, MLSMR starter and 10KST1 sets (AID 438;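 active = inhibition above 20% together with a positive visual image hit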;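 also: compound added about 3h40 before a 20 min TNFalpha stimulation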;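 as to inhibition: signal is the nuclear over cytoplasmic p65 intensity ratio per well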); conditions: HUVEC TNFa-induced p65 nuclear translocation; cell count: measured here: nuclei count (cytotoxicity indicator), at 2.08 µM; inhibition: at 2 µM, stronger effect = higher value, 0% TNFa-plus-vehicle, 100% no-TNFa wells
# [2] = inhibitors of mutant huntingtin aggregation, primary screen, imaging, exon1htt(103Q)mCFP cells, high-content imaging (AID 483;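 active = visual image review flags a hit and inhibition of aggregation exceeds 20%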;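 also: compound exposure lasted 3 days before fixation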;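 as to nuclei count: percent of the per-plate median nuclei count of sample wells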); conditions: exon1htt(103Q)mCFP cell line, aggregate imaging, at 2 µM; inhibition of aggregation: stronger effect = higher value; nuclei count: measured here: cell count, toxicity
# [3] = inhibitors of E-selectin induction by TNFa, primary screen, imaging, HUVEC, immunofluorescence, MLSMR starter and 10KST1 sets (AID 487;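 active = visually confirmed hit in the image check and inhibition above 20%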;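 as to inhibition: signal is fraction of cell area covered by stained E-selectin grains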;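 as to nuclei count: 100% = median nuclei count of all wells on the same plate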); conditions: HUVEC TNFalpha-induced E-selectin immunofluorescence imaging, at 2 µM; inhibition: stronger effect = higher value; nuclei count: measured here: cell number, toxicity
# [4] = DUSP6 inhibitors restoring Erk phosphorylation by chemical complementation, primary imaging in DUSP6-transfected HeLa (AID 609); conditions: HeLa MKP-3 transfected, phospho-Erk imaging KS statistic, at 10 µM, cells stimulated with TPA for 15 min;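 as to inhibition: phospho-Erk level distribution per well compared with pooled transfected vehicle control wells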
# [5] = molecular target: Dual specificity protein phosphatase 6 (Homo sapiens) (UniProt Q16828); experiment: as above; conditions: HeLa MKP-3 transfected, phospho-Erk imaging KS statistic; at 10 µM; stronger effect = higher value; cells stimulated with TPA for 15 min
# [6] = molecular target: Voltage-gated potassium channel subunit beta-2 (Rattus norvegicus) (UniProt P62483); experiment: KvBeta enzyme negative modulators, primary screen, biochemical, NADPH fluorescence (AID 622;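 active = fluorescence slope higher than the sample average by over 3 SD, cut at about -0.22 in these data, passing the limit was not always enough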;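 also: slope of raw intensity against log time taken from 70 to 1610 s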); conditions: recombinant KvBeta, 4-cyanobenzaldehyde reduction, at 10 µM, stronger effect = higher value
# [7] = molecular target: Voltage-gated potassium channel subunit beta-2 (Rattus norvegicus) (UniProt P62483); experiment: KvBeta positive modulators, primary screen, biochemical, NADPH fluorescence (AID 623;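 active = NADPH fluorescence slope more negative than the mean of all samples by about 3 SD, 99.7% confidence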;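 also: fluorescence intensity change per second fitted from 20 to 320 s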); conditions: Recombinant KvBeta, NADPH fluorescence decrease slope, 10 min; at 10 µM; stronger effect = lower value
# [8] = molecular target: Alpha-2C adrenergic receptor (Homo sapiens) (UniProt P18825); experiment: modulators of alpha2C/GIRK thallium flux, primary screen, cell-based, HEK293 alpha2C/GIRK1/2 (AID 624;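 active = fluorescence slope after compound addition differing from the mean of all screened samples at 99.7% confidence, in either direction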;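 also: slope of fluorescence ratio to pre-addition baseline per second over 15 to 24 s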); conditions: thallium flux BTC fluorescence, at 10 µM, actives lie on both sides
# [9] = molecular target: Muscarinic acetylcholine receptor M4 (Homo sapiens) (UniProt P08173); experiment: compounds altering M4/GIRK thallium flux, either direction, primary screen, M4 allosteric agonist project, cell-based, HEK293 M4/GIRK, BTC-AM (AID 625;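 active = fluorescence slope after compound addition differing from the mean of all tested samples at 99.7% confidence, mostly higher but some lower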;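 also: thallium influx through GIRK channels coupled to M4 in HEK293 cells with BTC-AM dye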); conditions: at 10 µM, actives lie on both sides
# [10] = inhibitors of larval lipid processing in zebrafish, primary screen, whole organism, PED6 fluorescence, gall bladder and intestine (AID 686;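 active = a full or partial loss of lipid-probe fluorescence in the fish gall bladder, intestine or both, judged by eye; inactive = no fluorescence loss, or compound toxic to the fish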;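 also: larvae 5 to 7 days old with five fish per well; signal comes from phospholipase A2 cleavage of quenched PED6 carried via bile; overnight exposure to compound and PED6 before scoring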); conditions: Zebrafish larvae PED6 lipid processing, fluorescence scoring; screened at 20 µM (by protocol)
# [11] = inhibitors of Chlamydomonas gravitaxis, primary screen, whole organism, Chlamydomonas reinhardtii, WT vs cilia-less mutant, absorbance, 96-well (AID 463189;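 active = inhibition at or above 50% relative to wild type and mutant plate controls; inactive = inhibition below 50%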;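 also: 0% = wild type cc124 cells in DMSO and 100% = ciliumless bld1 mutant cells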); conditions: OD600 absorbance, 2 days, at 10 µM, stronger effect = higher value
# [12] = inhibitors of Sendai virus-induced IRF3 signaling, primary screen, TLR/RLR signaling modifier project, cell-based, Sendai virus stimulus, luciferase, 10K MLSCN set (AID 602276;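 active = inhibition at or above 50% at 10 µM; inactive = inhibition below 50%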;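 also: firefly luciferase from ISG56 promoter only with Renilla not read in this screen; 0% = Sendai virus plus DMSO and 100% = medium plus DMSO without virus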); conditions: HEK293 RL24 IRF3 luciferase reporter, at 10 µM, stronger effect = higher value
# [13] = inhibitors of poly I:C-induced TLR3 signaling, primary screen, cell-based, poly I:C stimulus, luciferase, 10K MLSCN set (AID 602277;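 active = inhibition of the reporter signal at or above 50%; inactive = inhibition below 50%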); conditions: HEK293-TLR3 RL24 IRF3 luciferase reporter, at 10 µM, stronger effect = higher value
# [14] = measured here: cell density z-score
# [15] = measured here: nuclear c-Myc green intensity z-score
# [16] = measured here: nuclear pErk red intensity z-score, stronger effect = higher value
# Voltage-gated potassium channel subunit beta-2 (Rattus norvegicus), sequence (P62483 whole entry, looked up): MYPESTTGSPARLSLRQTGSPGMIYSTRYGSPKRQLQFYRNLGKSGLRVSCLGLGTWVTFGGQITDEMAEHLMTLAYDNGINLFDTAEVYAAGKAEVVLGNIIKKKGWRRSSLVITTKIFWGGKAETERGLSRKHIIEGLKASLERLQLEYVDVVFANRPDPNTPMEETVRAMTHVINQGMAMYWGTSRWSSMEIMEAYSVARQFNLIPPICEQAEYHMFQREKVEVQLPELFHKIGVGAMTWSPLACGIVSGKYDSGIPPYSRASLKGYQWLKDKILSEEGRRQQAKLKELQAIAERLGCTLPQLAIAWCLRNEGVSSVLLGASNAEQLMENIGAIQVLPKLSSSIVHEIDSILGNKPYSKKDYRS
# Muscarinic acetylcholine receptor M4 (Homo sapiens), sequence (P08173 whole entry, looked up): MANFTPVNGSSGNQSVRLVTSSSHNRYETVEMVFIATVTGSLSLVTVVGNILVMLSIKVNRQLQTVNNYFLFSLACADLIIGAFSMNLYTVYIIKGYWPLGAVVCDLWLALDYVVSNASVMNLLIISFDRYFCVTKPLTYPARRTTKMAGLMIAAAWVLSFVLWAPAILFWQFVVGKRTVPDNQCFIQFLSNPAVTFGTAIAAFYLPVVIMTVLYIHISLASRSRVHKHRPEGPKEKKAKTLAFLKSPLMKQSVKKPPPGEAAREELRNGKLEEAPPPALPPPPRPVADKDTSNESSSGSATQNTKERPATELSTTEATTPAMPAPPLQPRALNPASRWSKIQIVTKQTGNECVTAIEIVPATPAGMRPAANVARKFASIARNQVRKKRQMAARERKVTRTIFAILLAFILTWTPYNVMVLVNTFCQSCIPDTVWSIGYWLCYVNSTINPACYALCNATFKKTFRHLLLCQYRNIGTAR
# Alpha-2C adrenergic receptor (Homo sapiens), sequence (P18825 whole entry, looked up): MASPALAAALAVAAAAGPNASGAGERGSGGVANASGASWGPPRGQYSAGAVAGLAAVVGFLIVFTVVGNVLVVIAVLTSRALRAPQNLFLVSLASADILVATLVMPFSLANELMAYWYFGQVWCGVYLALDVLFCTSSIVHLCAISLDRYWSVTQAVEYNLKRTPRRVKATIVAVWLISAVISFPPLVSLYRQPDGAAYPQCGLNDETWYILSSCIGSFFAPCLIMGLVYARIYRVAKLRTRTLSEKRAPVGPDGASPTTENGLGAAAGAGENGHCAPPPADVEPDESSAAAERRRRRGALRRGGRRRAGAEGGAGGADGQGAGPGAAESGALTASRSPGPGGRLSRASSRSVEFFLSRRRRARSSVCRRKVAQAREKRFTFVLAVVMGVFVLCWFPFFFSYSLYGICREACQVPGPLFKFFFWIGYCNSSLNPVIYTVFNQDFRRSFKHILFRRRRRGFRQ
# Dual specificity protein phosphatase 6 (Homo sapiens), sequence (Q16828 whole entry, looked up): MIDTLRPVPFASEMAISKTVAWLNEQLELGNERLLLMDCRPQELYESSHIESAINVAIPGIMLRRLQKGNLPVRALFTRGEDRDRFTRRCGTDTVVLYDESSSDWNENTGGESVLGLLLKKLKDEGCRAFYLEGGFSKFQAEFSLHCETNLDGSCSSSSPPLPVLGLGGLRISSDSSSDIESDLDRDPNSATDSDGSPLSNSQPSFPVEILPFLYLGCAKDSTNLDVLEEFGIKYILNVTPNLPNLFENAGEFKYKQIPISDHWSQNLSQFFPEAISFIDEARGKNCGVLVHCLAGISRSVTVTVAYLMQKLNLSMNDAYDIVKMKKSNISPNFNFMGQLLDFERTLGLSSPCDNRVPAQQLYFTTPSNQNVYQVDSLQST
SMILES,cell count [1],inhibition [1],inhibition of aggregation [2],nuclei count [2] [%],inhibition [3],nuclei count [3] [%],"z-score [4, 14]","z-score [4, 15]","z-score [4, 16]",inhibition [5],fluorescence slope [6],NADPH fluorescence slope [7],slope [8],fluorescence slope [9],outcome [10],inhibition [11],inhibition [12],inhibition [13]
Cn1c(=O)c2c(nc(NCc3ccc4c(c3)OCO4)n2Cc2ccccc2F)n(C)c1=O,651,-4.2% (inactive),37.8% (active),50.9,-161% (inactive),126,-0.011,-1.47,0.345,1.9e-07% (inactive),-0.45 (inactive),-0.000288 (inactive),0.00635 (inactive),0.00703 (inactive),inactive,38.3% (inactive),-2.97% (inactive),10.4% (inactive)
O=C(NCC(F)(F)F)N1CCOCC1,663,11.2% (inactive),14.7% (inactive),106,-23.9% (inactive),102,0.272,0.0222,0.9,-13.3% (inactive),-0.508 (inactive),-3.8e-05 (inactive),0.0049 (inactive),0.00517 (inactive),inactive,33.2% (inactive),9.24% (inactive),15.3% (inactive)
Cc1nc(Sc2cccn2C)c(C(F)(F)F)c(=O)[nH]1,556,-4.5% (inactive),4.3% (inactive),96.7,-64.1% (inactive),108,-1.97,0.557,2.32,1.9e-07% (inactive),-0.447 (inactive),-2.3e-05 (inactive),0.00534 (inactive),0.00695 (inactive),inactive,12.2% (inactive),13.1% (inactive),3.1% (inactive)
CCN(CC)CCOC(=O)C1(c2ccc(OC)c(OC)c2)CCCC1,540,-5.7% (inactive),-1% (inactive),96.9,-29.5% (inactive),96.9,-0.552,-0.514,-0.16,-13.3% (inactive),-0.513 (inactive),-1.5e-05 (inactive),0.00483 (inactive),0.00575 (inactive),inactive,0.789% (inactive),13.2% (inactive),21% (inactive)
CC(CN1CCN(C)CC1)OC(=O)c1ccc(Cl)cc1Cl (configuration not stated),495,2.7% (inactive),-4.3% (inactive),89.3,5.7% (inactive),93.6,0.0987,0.463,-0.406,-0.624% (inactive),-0.4 (inactive),-7.7e-06 (inactive),0.00282 (inactive),0.00468 (inactive),inactive,136% (active),11.3% (inactive),23.1% (inactive)
CN(C)C(CN1C(=O)C2CC=CCC2C1=O)c1cn(C)c2ccccc12 (configuration not stated),665,2.5% (inactive),12.2% (inactive),99.9,-48.8% (inactive),124,-1.61,2.35,0.886,-3.95% (inactive),-0.474 (inactive),-2.6e-05 (inactive),0.00544 (inactive),0.00462 (inactive),inactive,-7.45% (inactive),24.3% (inactive),46.8% (inactive)
Cc1cc(Cn2ccnc2)c(C)cc1Cn1ccnc1,637,-4.4% (inactive),7.9% (inactive),100,-55.4% (inactive),124,-0.00236,1.89,-0.864,-7.67% (inactive),-0.463 (inactive),-0.000121 (inactive),0.00445 (inactive),0.0041 (inactive),inactive,139% (active),19.2% (inactive),17.7% (inactive)
CC(C)C(=O)N1CCN(c2nc(-c3ccccc3)c3c(c2C#N)CCCC3)CC1,615,-2.8% (inactive),0.5% (inactive),89.1,-17.1% (inactive),122,0.333,0.332,-0.342,-7.67% (inactive),-0.377 (inactive),-9.2e-05 (inactive),0.0045 (inactive),0.00499 (inactive),inactive,5.67% (inactive),-7.38% (inactive),17.9% (inactive)
Cc1cc(C)n(CC2CC(=O)N(c3ccc(Cl)c(Cl)c3)C2=O)n1 (configuration not stated),566,-4.3% (inactive),-16.2% (inactive),104,-50.6% (inactive),139,0.432,-0.507,0.03,12.8% (inactive),-0.489 (inactive),-5.7e-05 (inactive),0.0052 (inactive),0.00497 (inactive),inactive,-1.93% (inactive),-1.21% (inactive),6.73% (inactive)
Cc1nnc(SCC(=O)N2CCC(C(N)=O)CC2)s1,423,-2.2% (inactive),-4.3% (inactive),87.6,-80.5% (inactive),137,-1.3,-0.207,-0.854,-3.95% (inactive),-0.418 (inactive),-3.7e-05 (inactive),0.00689 (inactive),0.00524 (inactive),inactive,29.5% (inactive),7.88% (inactive),7.15% (inactive)
CCCCOc1ccc(C(=O)Nc2ccc(N3CCN(C(C)=O)CC3)cc2)cc1,490,-7.3% (inactive),0.5% (inactive),104,-28.4% (inactive),141,1.4,-2.16,0.274,5.95% (inactive),-0.265 (inactive),1.1e-05 (inactive),0.00636 (inactive),0.00551 (inactive),inactive,3.64% (inactive),6.98% (inactive),2.99% (inactive)
CC1(C)Cc2c(c(-c3ccccc3)nc(N3CCCC3)c2C(N)=O)CO1,496,-6% (inactive),15.7% (inactive),102,-130% (inactive),142,-1.1,1.34,-0.38,-6.59% (inactive),-0.473 (inactive),-0.000128 (inactive),0.0059 (inactive),0.00451 (inactive),inactive; toxic,-0.193% (inactive),16.5% (inactive),21.4% (inactive)
Cc1ccc(S(=O)(=O)N2CCN(c3nc(C(C)C)c4c(c3C#N)CC(C)(C)OC4)CC2)cc1,604,-7.5% (inactive),-19.5% (inactive),102,-19.5% (inactive),120,0.934,0.596,-1.08,5.35% (inactive),-0.441 (inactive),-8.5e-05 (inactive),0.00654 (inactive),0.00645 (inactive),inactive; toxic,-7.57% (inactive),-1.31% (inactive),44.4% (inactive)
CC(=O)Nc1ccc(Oc2ccc3nc(C)[nH]c3c2)cc1,566,-6.8% (inactive),13% (inactive),95.6,-129% (inactive),133,-0.271,-0.885,-1.67,13.7% (inactive),-0.504 (inactive),-3.4e-05 (inactive),0.00532 (inactive),0.00521 (inactive),inactive,5.53% (inactive),-8.22% (inactive),-0.929% (inactive)
CCOC(=O)C1/C(=N\O)CC(C)(O)C(C(=O)OCC)C1c1ccc(N(C)C)cc1 (configuration not stated),497,-1.5% (inactive),-7.6% (inactive),106,-131% (inactive),152,-0.215,1.47,0.208,1.9e-07% (inactive),-0.427 (inactive),-4.6e-05 (inactive),0.00546 (inactive),0.00445 (inactive),inactive,0.652% (inactive),10.4% (inactive),16% (inactive)
COc1cc2[nH]c3c(=O)n(CCN(C(C)C)C(C)C)cnc3c2cc1OC,531,-5.6% (inactive),-4% (inactive),102,-26.1% (inactive),150,0.411,-1.49,0.261,3.97% (inactive),-0.317 (inactive),-1.9e-05 (inactive),0.00406 (inactive),0.00609 (inactive),inactive,5.81% (inactive),10.1% (inactive),33.2% (inactive)
C=CCNc1nnc(SC2CC(=O)N(c3ccc(OC)cc3)C2=O)s1 (configuration not stated),474,-3.2% (inactive),-17.3% (inactive),121,-46.1% (inactive),151,-0.38,-0.537,0.655,5.95% (inactive),-0.391 (inactive),-3.8e-05 (inactive),0.00566 (inactive),0.00596 (inactive),inactive,34% (inactive),12.1% (inactive),-1.97% (inactive)
COc1ccc(-c2onc(C)c2-c2ccccc2)c(O)c1,477,0.4% (inactive),-9.9% (inactive),101,-110% (inactive),112,-0.0693,-0.0566,-1.27,1.98% (inactive),-0.441 (inactive),-4.2e-06 (inactive),0.00908 (inactive),0.00531 (inactive),inactive,-11.4% (inactive),8.8% (inactive),32.3% (inactive)
CCOC(=O)Cc1nnc(Nc2cccc(O)c2)c2ccccc12,621,-1.7% (inactive),-13.1% (inactive),99.2,-46.3% (inactive),131,-1.97,0.184,0.582,-15.1% (inactive),-0.457 (inactive),-9.4e-05 (inactive),0.00496 (inactive),0.0057 (inactive),inactive,-9.07% (inactive),0.504% (inactive),-8.25% (inactive)
